The values below come from PubChem BioAssay (EPA / NIEHS).

Some compounds were tested as several samples or in several runs, with calls that do not always agree. The source made the active and inactive calls. The calls were made as follows: active = hit-call score of the fitted dose curve at least 0.9, where 1 is the maximum; inactive = score below 0.9.

This test is described as follows: APR_HepG2_CellLoss_24hr: Apredica 24-hour HepG2 Assay for Cell Loss (AID 2282908).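 As to AC50: fit in both directions so a hit may be cell loss or gain.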 Particulars: high-content imaging. The method, then: APR_HepG2_24hr is a cell-based, multiplexed-readout assay that uses HepG2, a human liver cell line, with measurements taken at 24 hours after chemical dosing in a 384-well plate.APR_HepG2_CellLoss_24hr is one of 10 assay component(s) measured or calculated from the APR_HepG2_24hr assay. It is designed to make measurements of cell number, a form of viability reporter, as detected with fluorescence intensity signals by HCS Fluorescent Imaging technology.Data from the assay component APR_HepG2_CellLoss_24hr was analyzed into 1 assay endpoint. This assay endpoint, APR_HepG2_CellLoss_24hr, was analyzed with bidirectional fitting relative to DMSO as the negative control and baseline of activity. Using a type of viability reporter, measures of all nuclear dna for gain or loss-of-signal activity can be used to understand the viability at the cellular-level. Furthermore, this assay endpoint can be referred to as a secondary readout, because this assay has produced multiple assay endpoints where this one serves a viability function. To generalize the intended target to other relatable targets, this assay endpoint is annotated to the cell cycle intended target family, where the subfamily is proliferation.
Cells were treated with dimethyl sulfoxide (DMSO) as a solvent control at a final concentration of 0.5% v/v or with compounds in DMSO with a resulting final DMSO concentration of 0.5% v/v. Compound treatment was done at concentrations of 0.39, 0.78, 1.56, 3.12, 6.24, 12.5, 25, 50, 100, and 200 uM in duplicate on each plate. Cells were treated with compounds for 1, 24, or 72 hr. Carbonyl […] m-chloro-phenylhydrazone (CCCP) and taxol were used as positive controls for mitochondrial function and cytoskeletal stability, respectively; DMSO served as the negative control for this experiment. Cells were fixed by the direct addition of 50 uL formaldehyde in Hank's Balanced Salt Solution (HBSS) to a final concentration of 3.7%. After incubation in the fixation medium for 30 min at room temperature (293-298 K), cells were rinsed twice with HBSS and treated with cell permeabilization buffer (16 uL of 0.5% Triton X-100) for 10 min at room temperature (293-298 K) before labeling. For mitochondrial membrane potential and mitochondrial measurements, pre-fixed cells were incubated with 50 uL of MitoTracker Red CMXRos (Invitrogen) at a concentration of 250 nM for 30 min before fixation. In the remaining cases, post-fixed cells were labeled by incubation with a multiplexed mixture of primary antibodies in HBSS for 60 min at room temperature (293-298 K) to detect immunoreactivity of c-Jun (1:500), phospho-histone H3 (1:100), phospho-histone H2A.x (1:200), p53 (1:400), alpha-tubulin (1:200) and Hoechst 33342 (2 ug/mL). Cells were labeled for multiplexed imaging on two separate plates: a) Hoechst 33342, MitoTracker Red, phospho-histone H3, and alpha-tubulin, and b) Hoechst 33342, phospho-histone H2A.x, and c-Jun. A final rinse with HBSS (50 uL) was performed before analysis. The primary and secondary antibodies for the proteins were phospho-histone H3 (rabbit anti-phospho-histone H3 and FITC-donkey anti-rabbit IgG), phospho-histone H2A.x (mouse anti-phospho-histone H2A.x and FITC-donkey anti-mouse IgG), c-Jun (rabbit anti-phospho-c-Jun and Cy3-donkey anti-rabbit IgG), p53 (sheep anti-p53 and Cy5-donkey anti-sheep IgG), alpha-tubulin (mouse anti-alpha-tubulin and Cy5-donkey anti-mouse IgG). These antibodies are available as the CellCiphr HepG2 assay kit (Millipore).Digital images of each well were captured using a Cellomics ArrayScan VTI (Thermo Scientific Cellomics) (0.8 NA objective, 0.63x optical coupler, and XF-93 filter set) at 20x magnification. The images were acquired using the autofocus feature of the ArrayScan instrument, which entails the following steps. First, the camera focuses on channel 1 (Hoechst 33342), where nuclei are identified. Second, a Z offset of 1 um is used for capturing mitochondria (MitoTracker Red). […]
For the compound `CCC(=O)C(CC(C)N(C)C)(c1ccccc1)c1ccccc1` (stereo not given), the compound was classed as inactive.
Usually AC50 stands for the concentration giving half of the maximal activity seen. Turning to `C=C(C)C(=O)[O][Sn]([CH2]CCC)([CH2]CCC)[CH2]CCC`, the AC50 was 0.773 µM (active).
For the compound `O=C(Nc1ccc2[nH]ccc2c1)c1cc2cc(F)ccc2n1Cc1cccc(F)c1`, the AC50 is 22.5 µM (active).
On to `ClCC(Cl)CCl`, for which the result was inactive.
The same measure, in the same setting: the entry for `Cc1ccccc1N` is “inactive”.
Regarding `Cn1sc(Cl)cc1=O`, the AC50 is 109 µM (active).
Same read-out and setting: the value for `CCC(C)(C)c1ccc(O)c(C(C)(C)CC)c1` was 40.5 µM (active).
Consider `CCCCCCCCc1ccc(O)cc1`, for which the AC50 was 67 µM (active).
Regarding `C[C@]12CCC(=O)C[C@@H]1CC[C@@H]1[C@@H]2CC[C@]2(C)[C@@H](O)CC[C@@H]12`, the compound was classed as inactive.
As to `O=C1C2(Cl)C3(Cl)C4(Cl)C(Cl)(Cl)C5(Cl)C3(Cl)C1(Cl)C5(Cl)C24Cl` (stereo not given), the AC50 is 44.5 µM (active).
As to `O=c1[nH]c(=O)[nH]c(=O)[nH]1`, the result was inactive.
For the compound `O=C(O)C(F)(F)C(F)(F)C(F)(F)C(F)(F)C(F)(F)C(F)(F)C(F)(F)C(F)(F)C(F)(F)C(F)(F)F`, the AC50 is 83.1 µM (active).
For `CC12CC1(C)C(=O)N(c1cc(Cl)cc(Cl)c1)C2=O` (stereo not given), the compound was classed as inactive.
On to `CC(C)(c1ccccc1)c1ccc(O)c(C(C)(C)c2ccccc2)c1`, for which the AC50 was 28.1 µM (active).
As to `C=CC(=O)OCCCCCC(C)C`, the compound was classed as inactive.
As for `O=C(O)C(Cl)(Cl)Cl`, the AC50 was 100 µM (active) and the outcome was inactive.
Take `C[C@@H]1C[C@@H]([C@H](O)CC2CC(=O)NC(=O)C2)C(=O)[C@@H](C)C1`: the AC50 was 0.465 µM (active).
Consider `CCN1CCC2(CC1)COc1cc3c(cc12)N(C(=O)c1ccc(-c2ccc(-c4nnc(C)o4)cc2C)cc1)CC3`, for which the AC50 is 17.5 µM (active).
Same read-out and setting: the value for `CC(C)(OO)c1ccccc1` was 72.2 µM (active); that for `CC(=O)[O][Hg][c]1ccccc1` was 5.21 µM (active).
For `COc1cc(-c2ccc(N)c(OC)c2)ccc1N`, the compound was classed as inactive and the AC50 was 26.9 µM (active).
As for `CC(C)(C)CC(C)(C)c1ccc(O)cc1`, the AC50 was 46 µM (active).
As to `O=C(O)C(F)(F)C(F)(F)C(F)(F)C(F)(F)C(F)(F)C(F)(F)F`, the compound was called inactive.
Take `ClC1(Cl)C2(Cl)C3(Cl)C4(Cl)C(Cl)(Cl)C5(Cl)C3(Cl)C1(Cl)C5(Cl)C24Cl` (stereo not given): the outcome was inactive.
`NC(=O)O`: the AC50 was 6.38 µM (active).
Same read-out and setting: the value for `CC(C)(C)c1cc(O)ccc1O` was 125 µM (active).
Take `Oc1cccc2cccnc12`: the AC50 is 2.29 µM (active).
Consider `CN(C)N=O`, for which the outcome was inactive.
